Measured values: doi:10.1101/2024.03.05.583629

Key:
pT7_6His-AlfaTag-HOXD13 = pT7_6His-AlfaTag-HOXD13 (human, UniProt P35453 263-343); assay: PADIT-seq; details: dsDNA, one strand shown
pT7_6His-AlfaTag-ZIF268 = pT7_6His-AlfaTag-ZIF268 (human, UniProt P18146 335-423); assay: PADIT-seq; details: dsDNA, one strand shown

pT7_6His-AlfaTag-HOXD13, sequence (P35453 263-343): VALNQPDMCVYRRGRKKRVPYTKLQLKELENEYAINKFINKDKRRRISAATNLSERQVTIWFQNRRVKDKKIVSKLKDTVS

Sequence	binding signal (pT7_6His-AlfaTag-HOXD13)	binding signal (pT7_6His-AlfaTag-ZIF268)
CTCGAGGATATCAAGATCTGGCCTCGGCGCCCCACGCGGAACCTCTAGCTAGCCGACTCACTATAGGGATAATCGCCCTGAGCAAAGACC	-0.996 ± 0.127 log2FC	0.0171 ± 0.103 log2FC
CTCGAGGATATCAAGATCTGGCCTCGGCGTTTTAGTGGGAACCTCTAGCTAGCCGACTCACTATAGGGATAATCGCCCTGAGCAAAGACC	1.76 ± 0.0845 log2FC	0.0814 ± 0.0894 log2FC
CTCGAGGATATCAAGATCTGGCCTCGGCGCGTGGACAGGAACCTCTAGCTAGCCGACTCACTATAGGGATAATCGCCCTGAGCAAAGACC	-1.05 ± 0.134 log2FC	0.15 ± 0.106 log2FC
CTCGAGGATATCAAGATCTGGCCTCGGCGTTTTAGCCGGAACCTCTAGCTAGCCGACTCACTATAGGGATAATCGCCCTGAGCAAAGACC	-0.579 ± 0.147 log2FC	0.0458 ± 0.125 log2FC
CTCGAGGATATCAAGATCTGGCCTCGGCTTTTTAGAGGGAACCTCTAGCTAGCCGACTCACTATAGGGATAATCGCCCTGAGCAAAGACC	1.39 ± 0.106 log2FC	0.141 ± 0.108 log2FC
CTCGAGGATATCAAGATCTGGCCTCGGCCATTGGGCGGGAACCTCTAGCTAGCCGACTCACTATAGGGATAATCGCCCTGAGCAAAGACC	-0.505 ± 0.104 log2FC	0.139 ± 0.0899 log2FC
CTCGAGGATATCAAGATCTGGCCTCGGCGCGTGGGTCGGAACCTCTAGCTAGCCGACTCACTATAGGGATAATCGCCCTGAGCAAAGACC	-0.691 ± 0.125 log2FC	1.38 ± 0.0983 log2FC
CTCGAGGATATCAAGATCTGGCCTCGGCATTTGGGCGGGAACCTCTAGCTAGCCGACTCACTATAGGGATAATCGCCCTGAGCAAAGACC	-0.941 ± 0.11 log2FC	0.125 ± 0.0899 log2FC
CTCGAGGATATCAAGATCTGGCCTCGGCCAATTAAAAGGAACCTCTAGCTAGCCGACTCACTATAGGGATAATCGCCCTGAGCAAAGACC	2.77 ± 0.0792 log2FC	
CTCGAGGATATCAAGATCTGGCCTCGGCAAATGGGCGGGAACCTCTAGCTAGCCGACTCACTATAGGGATAATCGCCCTGAGCAAAGACC	-0.536 ± 0.104 log2FC	0.157 ± 0.0868 log2FC
CTCGAGGATATCAAGATCTGGCCTCGGCAGATTAAAAGGAACCTCTAGCTAGCCGACTCACTATAGGGATAATCGCCCTGAGCAAAGACC	1.14 ± 0.0686 log2FC	0.0127 ± 0.0692 log2FC
CTCGAGGATATCAAGATCTGGCCTCGGCCAGATAAAAGGAACCTCTAGCTAGCCGACTCACTATAGGGATAATCGCCCTGAGCAAAGACC	0.383 ± 0.117 log2FC	0.0449 ± 0.11 log2FC
CTCGAGGATATCAAGATCTGGCCTCGGCCTTTTAAGGGGAACCTCTAGCTAGCCGACTCACTATAGGGATAATCGCCCTGAGCAAAGACC	1.67 ± 0.0786 log2FC	0.073 ± 0.082 log2FC
CTCGAGGATATCAAGATCTGGCCTCGGCTTAATAAAAGGAACCTCTAGCTAGCCGACTCACTATAGGGATAATCGCCCTGAGCAAAGACC	2.67 ± 0.0794 log2FC	
CTCGAGGATATCAAGATCTGGCCTCGGCATTTTATATGGAACCTCTAGCTAGCCGACTCACTATAGGGATAATCGCCCTGAGCAAAGACC	3.31 ± 0.0819 log2FC	0.238 ± 0.0895 log2FC
CTCGAGGATATCAAGATCTGGCCTCGGCCGCCCATCCGGAACCTCTAGCTAGCCGACTCACTATAGGGATAATCGCCCTGAGCAAAGACC	-1.06 ± 0.122 log2FC	0.00306 ± 0.0965 log2FC
CTCGAGGATATCAAGATCTGGCCTCGGCATTTTAGTTGGAACCTCTAGCTAGCCGACTCACTATAGGGATAATCGCCCTGAGCAAAGACC	0.276 ± 0.112 log2FC	
CTCGAGGATATCAAGATCTGGCCTCGGCTAATGGGCGGGAACCTCTAGCTAGCCGACTCACTATAGGGATAATCGCCCTGAGCAAAGACC	0.254 ± 0.0964 log2FC	0.0526 ± 0.0899 log2FC
CTCGAGGATATCAAGATCTGGCCTCGGCTCCCCACGCGGAACCTCTAGCTAGCCGACTCACTATAGGGATAATCGCCCTGAGCAAAGACC	-0.217 ± 0.124 log2FC	0.208 ± 0.106 log2FC

Sequence	binding signal (pT7_6His-AlfaTag-HOXD13)	binding signal (pT7_6His-AlfaTag-ZIF268)
CTCGAGGATATCAAGATCTGGCCTCGGCCGCCCAATGGGAACCTCTAGCTAGCCGACTCACTATAGGGATAATCGCCCTGAGCAAAGACC	-0.785 ± 0.113 log2FC	0.0226 ± 0.0907 log2FC
CTCGAGGATATCAAGATCTGGCCTCGGCTTTTTAGTGGGAACCTCTAGCTAGCCGACTCACTATAGGGATAATCGCCCTGAGCAAAGACC	1.59 ± 0.0858 log2FC	0.00131 ± 0.0904 log2FC
CTCGAGGATATCAAGATCTGGCCTCGGCATTGTAAAAGGAACCTCTAGCTAGCCGACTCACTATAGGGATAATCGCCCTGAGCAAAGACC	2.55 ± 0.0888 log2FC	
CTCGAGGATATCAAGATCTGGCCTCGGCCGTTGGGCGGGAACCTCTAGCTAGCCGACTCACTATAGGGATAATCGCCCTGAGCAAAGACC	-0.921 ± 0.107 log2FC	0.0419 ± 0.0862 log2FC
CTCGAGGATATCAAGATCTGGCCTCGGCCGCGCCCGCGGAACCTCTAGCTAGCCGACTCACTATAGGGATAATCGCCCTGAGCAAAGACC	-1.09 ± 0.134 log2FC	0.0207 ± 0.105 log2FC
CTCGAGGATATCAAGATCTGGCCTCGGCGCGTGGTTAGGAACCTCTAGCTAGCCGACTCACTATAGGGATAATCGCCCTGAGCAAAGACC	-0.958 ± 0.117 log2FC	0.357 ± 0.094 log2FC
CTCGAGGATATCAAGATCTGGCCTCGGCCACATAAAAGGAACCTCTAGCTAGCCGACTCACTATAGGGATAATCGCCCTGAGCAAAGACC	2.6 ± 0.0844 log2FC	0.0607 ± 0.0948 log2FC
CTCGAGGATATCAAGATCTGGCCTCGGCGTTTTACGGGGAACCTCTAGCTAGCCGACTCACTATAGGGATAATCGCCCTGAGCAAAGACC	3.16 ± 0.0771 log2FC	0.0617 ± 0.0868 log2FC
CTCGAGGATATCAAGATCTGGCCTCGGCAGGATAAAAGGAACCTCTAGCTAGCCGACTCACTATAGGGATAATCGCCCTGAGCAAAGACC	0.374 ± 0.0721 log2FC	0.0545 ± 0.0675 log2FC
CTCGAGGATATCAAGATCTGGCCTCGGCATCCCACGCGGAACCTCTAGCTAGCCGACTCACTATAGGGATAATCGCCCTGAGCAAAGACC	-0.991 ± 0.113 log2FC	0.41 ± 0.087 log2FC
CTCGAGGATATCAAGATCTGGCCTCGGCGTTTTATACGGAACCTCTAGCTAGCCGACTCACTATAGGGATAATCGCCCTGAGCAAAGACC	2.62 ± 0.0803 log2FC	
CTCGAGGATATCAAGATCTGGCCTCGGCCGCCCACTTGGAACCTCTAGCTAGCCGACTCACTATAGGGATAATCGCCCTGAGCAAAGACC	-0.908 ± 0.133 log2FC	0.543 ± 0.104 log2FC
CTCGAGGATATCAAGATCTGGCCTCGGCTTTTTATCGGGAACCTCTAGCTAGCCGACTCACTATAGGGATAATCGCCCTGAGCAAAGACC	1.91 ± 0.0856 log2FC	0.00149 ± 0.091 log2FC
CTCGAGGATATCAAGATCTGGCCTCGGCCGCTTTCGCGGAACCTCTAGCTAGCCGACTCACTATAGGGATAATCGCCCTGAGCAAAGACC	-1.06 ± 0.128 log2FC	0.0116 ± 0.104 log2FC
CTCGAGGATATCAAGATCTGGCCTCGGCCGCCACCGCGGAACCTCTAGCTAGCCGACTCACTATAGGGATAATCGCCCTGAGCAAAGACC	-0.959 ± 0.127 log2FC	0.142 ± 0.0977 log2FC
CTCGAGGATATCAAGATCTGGCCTCGGCCTTTTACGAGGAACCTCTAGCTAGCCGACTCACTATAGGGATAATCGCCCTGAGCAAAGACC	3.52 ± 0.0778 log2FC	0.0308 ± 0.0876 log2FC
CTCGAGGATATCAAGATCTGGCCTCGGCGAATGGGCGGGAACCTCTAGCTAGCCGACTCACTATAGGGATAATCGCCCTGAGCAAAGACC	-0.762 ± 0.106 log2FC	0.0552 ± 0.0878 log2FC
CTCGAGGATATCAAGATCTGGCCTCGGCGCGTTGGCGGGAACCTCTAGCTAGCCGACTCACTATAGGGATAATCGCCCTGAGCAAAGACC	-1.07 ± 0.16 log2FC	1.75 ± 0.117 log2FC
